In the supplement of paper PMC10849652:
The full data set covers some 8,800 targets. This sample favours those with a hit. About 0.5% of all pairs of compound and target were hits.

Legend:
Experiment in all cases: log2 fold change, soluble protein after heating vs DMSO (PISA); higher = thermal stabilisation; K562 lysate, 10 uM; active = over 0.2 and 3.5 SD of the protein, either way, in both replicates (recomputed)
[1] = compound: C1=CC=C(C=C1)[C@H](COC2=CC3=C(C=C2)NC(=O)N3)NC(=O)C4=CC=CN(C4=O)CC5=CC(=C(C=C5)F)F
Procedure, shortened: (§1)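 The values are log-two fold changes in thermal stability compared with solvent controls and come from duplicates. They were obtained by TMTpro 16plex LC-MS/MS, with channel sums equalised, on the supernatant after 21,000xg for 90 min. That supernatant came from crude K562 extract at 1 mg/mL protein treated with 10 μM compound for 30 min, heated for 3 min across 48°C-58°C, pooled and brought to 0.5% NP-40 at 4°C.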

[2] = compound: CC1=C(SC2=C1C(=N[C@H](C3=NN=C(N32)C)CC(=O)N)C4=CC=C(C=C4)Cl)C
Procedure, shortened: as §1

[3] = compound: CC1=C2C(=CC=C1)N=C(N(C2=O)C3=CC=CC=C3C)CN4C=NC5=C(N=CN=C54)N
Procedure, shortened: as §1

[4] = compound: Cc1sc2c(c1C)C(c1ccc(Cl)cc1)=N[C@@H](CC(=O)OC(C)(C)C)c1nnc(C)n1-2
Procedure, shortened: as §1

[5] = compound: c1ccc([C@@H]2C[C@H]2NC2CCNCC2)cc1
Procedure, shortened: as §1

Measured: log2 fold change

PHOSPHO2 (UniProt Q8TCD6)
Sequence of UniProt Q8TCD6 (Q8TCD6 whole entry, looked up): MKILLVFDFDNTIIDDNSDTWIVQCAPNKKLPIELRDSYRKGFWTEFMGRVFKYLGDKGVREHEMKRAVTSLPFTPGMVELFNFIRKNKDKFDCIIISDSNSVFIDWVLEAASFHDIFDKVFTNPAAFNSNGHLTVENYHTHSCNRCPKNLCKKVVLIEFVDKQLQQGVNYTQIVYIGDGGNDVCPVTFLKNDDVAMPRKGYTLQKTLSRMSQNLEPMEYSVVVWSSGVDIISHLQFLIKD
inactive: [1] -0.029 | [2] 0.02 | [3] 0.046 | [4] -0.053 | [5] 0.061

PCBP3 (UniProt P57721)
Sequence of UniProt P57721 (P57721 whole entry, looked up): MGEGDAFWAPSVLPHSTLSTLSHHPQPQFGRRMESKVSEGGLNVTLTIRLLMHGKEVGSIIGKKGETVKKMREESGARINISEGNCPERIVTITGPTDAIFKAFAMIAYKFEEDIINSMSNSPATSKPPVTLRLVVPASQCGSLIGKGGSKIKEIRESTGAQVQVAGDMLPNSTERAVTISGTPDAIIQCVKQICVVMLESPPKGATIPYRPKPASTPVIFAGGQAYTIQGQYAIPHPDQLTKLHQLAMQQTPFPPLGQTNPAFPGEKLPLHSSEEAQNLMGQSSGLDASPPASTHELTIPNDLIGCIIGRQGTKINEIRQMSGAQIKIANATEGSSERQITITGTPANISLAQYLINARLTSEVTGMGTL
inactive: [1] -0.028 | [2] 0.014 | [3] -0.026 | [4] 0.021 | [5] 0

PCBD2 (UniProt Q9H0N5)
Sequence of UniProt Q9H0N5 (Q9H0N5 whole entry, looked up): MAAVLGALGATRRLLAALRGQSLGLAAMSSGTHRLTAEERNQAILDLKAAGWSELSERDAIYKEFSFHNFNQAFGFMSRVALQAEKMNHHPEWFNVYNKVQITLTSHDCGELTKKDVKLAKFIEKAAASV
inactive: [1] -0.019 | [2] 0.048 | [3] 0.002 | [4] -0.011 | [5] -0.172

POMP (UniProt Q9Y244)
Sequence of UniProt Q9Y244 (Q9Y244 whole entry, looked up): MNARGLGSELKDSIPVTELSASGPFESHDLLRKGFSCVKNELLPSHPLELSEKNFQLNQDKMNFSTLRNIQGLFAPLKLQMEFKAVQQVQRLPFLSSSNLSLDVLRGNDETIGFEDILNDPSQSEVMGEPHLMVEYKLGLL
inactive: [1] 0.077 | [2] -0.053 | [3] 0.045 | [4] -0.036 | [5] 0.061

PPFIA2 (UniProt O75334)
Sequence of UniProt O75334 (O75334 whole entry, looked up): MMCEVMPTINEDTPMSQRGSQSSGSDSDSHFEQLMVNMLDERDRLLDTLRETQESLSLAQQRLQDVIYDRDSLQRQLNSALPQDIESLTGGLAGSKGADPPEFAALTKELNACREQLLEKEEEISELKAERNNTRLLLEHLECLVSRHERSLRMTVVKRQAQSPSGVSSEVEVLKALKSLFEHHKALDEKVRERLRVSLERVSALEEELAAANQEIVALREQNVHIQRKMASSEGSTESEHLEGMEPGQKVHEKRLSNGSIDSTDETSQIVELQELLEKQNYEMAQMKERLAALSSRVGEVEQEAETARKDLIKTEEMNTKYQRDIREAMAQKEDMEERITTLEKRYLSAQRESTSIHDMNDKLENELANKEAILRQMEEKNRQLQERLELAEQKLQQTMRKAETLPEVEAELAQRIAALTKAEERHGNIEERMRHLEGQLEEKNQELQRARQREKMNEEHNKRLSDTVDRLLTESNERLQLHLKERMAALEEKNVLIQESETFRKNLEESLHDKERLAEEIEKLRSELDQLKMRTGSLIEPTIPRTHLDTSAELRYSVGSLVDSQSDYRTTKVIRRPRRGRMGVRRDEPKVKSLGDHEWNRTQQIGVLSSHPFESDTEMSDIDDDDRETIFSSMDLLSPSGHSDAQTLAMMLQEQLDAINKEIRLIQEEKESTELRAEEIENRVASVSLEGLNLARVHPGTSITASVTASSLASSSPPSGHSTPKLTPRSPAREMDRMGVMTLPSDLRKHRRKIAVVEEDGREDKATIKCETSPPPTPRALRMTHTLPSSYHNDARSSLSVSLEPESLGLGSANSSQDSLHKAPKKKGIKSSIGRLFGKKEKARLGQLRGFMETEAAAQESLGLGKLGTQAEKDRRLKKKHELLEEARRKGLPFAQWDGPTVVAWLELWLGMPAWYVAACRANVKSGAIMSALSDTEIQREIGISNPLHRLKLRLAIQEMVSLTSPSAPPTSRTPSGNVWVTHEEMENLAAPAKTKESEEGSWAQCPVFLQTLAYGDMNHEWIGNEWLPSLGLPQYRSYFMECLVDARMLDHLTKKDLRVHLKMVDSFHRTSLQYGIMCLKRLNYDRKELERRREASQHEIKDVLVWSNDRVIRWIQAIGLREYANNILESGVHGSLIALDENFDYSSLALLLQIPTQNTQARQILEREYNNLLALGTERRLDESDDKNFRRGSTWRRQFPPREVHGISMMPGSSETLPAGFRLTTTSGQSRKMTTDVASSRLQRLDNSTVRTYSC
inactive: [1] 0.022 | [2] 0.041 | [3] 0.003 | [4] -0.016 | [5] -0.132

PICALM (UniProt H0YEH1)
inactive: [1] 0.018 | [2] -0.027 | [3] -0.138 | [4] 0.075 | [5] -0.303

POLR2M (UniProt Q6EEV4)
Sequence of UniProt Q6EEV4 (Q6EEV4 whole entry, looked up): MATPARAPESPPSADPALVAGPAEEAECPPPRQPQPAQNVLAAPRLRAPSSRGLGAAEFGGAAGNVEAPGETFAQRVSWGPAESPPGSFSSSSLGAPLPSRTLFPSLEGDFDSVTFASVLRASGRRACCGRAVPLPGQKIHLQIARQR
inactive: [1] 0.01 | [2] 0.042 | [3] -0.084 | [4] 0.132 | [5] 0.012

PRKCSH (UniProt K7ELL7)
inactive: [1] 0.045 | [2] -0.027 | [3] -0.157 | [4] -0.112 | [5] -0.048

PCBP2 (UniProt H3BRU6)
inactive: [1] 0.166 | [2] -0.15 | [3] -0.208 | [4] 0.104 | [5] -0.11
